# Assay results taken from PubChem BioAssay (EPA / NIEHS).
# Values joined by “and” are separate entries in the source; they are usually repeats but may differ in a detail not shown here. Equal entries are not always repeated. Inconclusive results are not listed. Active and inactive are the calls of the source. How the source made its calls: active means hit-call score of the fitted dose curve at least 0.9, where 1 is the maximum; inconclusive means response in the unintended direction; inactive means score below 0.9.
# Assays:
# [1] = Tanguay_ZF_120hpf_ActivityScore_legacy: (Legacy) Oregon State University Tanguay Lab 120 Hour Post-fertilization zebrafish Assay Score for Activity (AID 2283742);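 on AC50: dechorionated Tropical 5D wild-type zebrafish embryos held singly per well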
# Method in brief: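 Dechorionated 5D embryos, one per well, static exposure 6–120 hpf, 28C, sealed and dark; final DMSO 0.64% (vol/vol). Brightfield binary scoring of mortality plus 18 endpoints; gain-of-signal fit versus DMSO baseline.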
# [2] = ACEA_AR_antagonist_AUC_viability: ACEA Biosciences xCELLigence Real-Time Cell Analysis on Androgen Receptor Antagonism for Viability (AID 2283776);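 further: area under impedance growth curve at 80 h after dosing as viability; hits lower the growth signal relative to DMSO meaning cytotoxicity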
# Method in brief: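 22Rv1 human prostate cancer cells were seeded on electrode plates, monitored overnight, then exposed to eight 1:4 dilutions from 100 uM final. Impedance-based growth kinetics at 80 h gave an AUC viability endpoint normalized to DMSO.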
# [3] = ACEA_AR_agonist_AUC_viability: ACEA Biosciences xCELLigence Real-Time Cell Analysis on Androgen Receptor Agonism for Viability (AID 2283775);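 on AC50: viability read 80 hours after compound addition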
# Method in brief: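 Viability endpoint from xCELLigence impedance in 22Rv1 prostate cells at 80 h. Eight-point series, 100 uM maximum final.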
# [4] = target: Luciferin 4-monooxygenase (Photinus pyralis) (UniProt P08659); test: CCTE_Simmons_QuantiLum_inhib_2: CCTE's Firefly Luciferase Inhibition Assay, Simmons Lab (AID 2283767)
# Chain of Luciferin 4-monooxygenase (Photinus pyralis) (P08659 whole entry, looked up): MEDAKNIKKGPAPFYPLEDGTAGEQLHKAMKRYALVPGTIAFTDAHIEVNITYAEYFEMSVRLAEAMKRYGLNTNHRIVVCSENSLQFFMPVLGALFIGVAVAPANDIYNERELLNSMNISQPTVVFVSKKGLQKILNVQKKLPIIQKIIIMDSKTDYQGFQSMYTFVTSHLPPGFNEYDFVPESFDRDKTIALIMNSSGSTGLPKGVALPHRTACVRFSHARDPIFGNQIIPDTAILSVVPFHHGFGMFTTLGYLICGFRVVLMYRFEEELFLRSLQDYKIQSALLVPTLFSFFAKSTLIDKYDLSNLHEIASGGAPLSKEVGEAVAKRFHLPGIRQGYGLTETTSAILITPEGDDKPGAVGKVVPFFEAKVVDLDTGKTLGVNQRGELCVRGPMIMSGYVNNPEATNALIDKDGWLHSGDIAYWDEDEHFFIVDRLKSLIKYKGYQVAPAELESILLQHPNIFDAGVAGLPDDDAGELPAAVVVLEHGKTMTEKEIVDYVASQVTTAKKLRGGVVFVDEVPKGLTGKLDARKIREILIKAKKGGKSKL
# Method in brief: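 Cell-free QuantiLum luciferase, 5 ng/well; compounds 5 nM–87.5 uM final, 8 conc, 0.5% DMSO; 30 min, 37C, dark. Detection reagent (150 uM D-luciferin, 147 uM dATP, CoA, DTT, pH 7.8 final) injected per well, kinetic luminescence. Triplicate biological replicates.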
smiles,measurement,setting,value
NS(=O)(=O)C(F)(F)C(F)(F)C(F)(F)C(F)(F)C(F)(F)C(F)(F)C(F)(F)C(F)(F)F,AC50,[1],38 µM (active)
same,AC50,[2],59.4 µM (active)
Cc1cc2c3c(c1)C(c1ccccc1)=N[C@@H](NC(=O)c1ccncc1)C(=O)N3CC2,outcome,[1],inactive
same,AC50,[3],50 µM (active)
same,AC50,[2],50 µM (active)
Cc1ccccc1O,outcome,[1],inactive
same,outcome,[3],inactive
same,outcome,[2],inactive
CC1=C2C[C@H]3[C@@H](CC=C4C[C@@H](O)CC[C@@]43C)[C@@H]2CC[C@]12O[C@@H]1C[C@H](C)CN[C@H]1[C@H]2C,AC50,[1],44.8 µM (active)
same,outcome,[3],inactive
same,outcome,[2],inactive
Sc1ccccc1,outcome,[4],inactive
same,outcome,[3],inactive
same,outcome,[2],inactive
CC(C)C(=O)OCC(C)(C)C(OC(=O)C(C)C)C(C)C (configuration not stated),AC50,[1],27.2 µM (active)
same,AC50,[3],75 µM (active)
same,AC50,[2],90.1 µM (active)
CCCN(CCC)N=O,outcome,[1],inactive
same,outcome,[3],inactive
same,outcome,[2],inactive
CN(C)CCO,outcome,[1],inactive
same,outcome,[3],inactive
same,outcome,[2],inactive
CO/C=C(/C(=O)OC)c1ccccc1COc1cccc(C(F)(F)F)n1,AC50,[1],28.7 µM (active)
same,AC50,[3],50 µM (active)
same,AC50,[2],50 µM (active)
CCC(C)(CC)c1cc(NC(=O)c2c(OC)cccc2OC)on1,outcome,[1],inactive
same,outcome,[3],inactive
same,outcome,[2],inactive
O=C(NC(=O)c1cc(F)c(F)cc1Cl)Nc1cc(F)ccc1N1CCC(C(=O)O)CC1,outcome,[1],inactive
same,outcome,[3],inactive
same,outcome,[2],inactive
ClC1=C(Cl)[C@]2(Cl)[C@@H]3[C@@H]4C[C@@H]([C@H]5O[C@@H]45)[C@@H]3[C@@]1(Cl)C2(Cl)Cl,outcome,[1],inactive
same,AC50,[3],50 µM (active)
same,AC50,[2],50 µM (active)
CCOC(=O)C(O)(c1ccc(Cl)cc1)c1ccc(Cl)cc1,outcome,[1],inactive
same,AC50,[3],79.6 µM (active)
same,AC50,[2],19.6 µM (active)
CCC(C)c1cc([N+](=O)[O-])cc([N+](=O)[O-])c1O (configuration not stated),AC50,[1],0.346 µM (active)
same,AC50,[3],12.7 µM (active)
same,AC50,[2],12 µM (active)
O=NN(c1ccccc1)c1ccccc1,outcome,[1],inactive
same,outcome,[3],inactive
same,outcome,[2],inactive
Nc1ccc(-c2ccc(N)cc2)cc1,outcome,[1],inactive
same,outcome,[2],inactive
ClC1=C(Cl)[C@]2(Cl)[C@@H]3[C@@H](Cl)[C@H]4O[C@H]4[C@@H]3C1(Cl)C2(Cl)Cl,outcome,[1],inactive
same,outcome,[3],inactive
same,AC50,[2],68.9 µM (active)
O=C(N[C@H]1CN2CCC1CC2)c1cc2ccoc2cn1,outcome,[1],inactive
same,outcome,[3],inactive
same,outcome,[2],inactive
CCOCCOC(C)=O,outcome,[1],inactive
same,outcome,[3],inactive
same,outcome,[2],inactive
O=C(O)C(F)(F)C(F)(F)C(F)(F)C(F)(F)C(F)(F)F,outcome,[1],inactive
same,outcome,[2],inactive
Oc1ccc(Cl)cc1Cl,outcome,[1],inactive
same,outcome,[3],inactive
same,outcome,[2],inactive
C1CC2OC2CC1C1CO1 (configuration not stated),outcome,[1],inactive
same,outcome,[3],inactive
same,outcome,[2],inactive
C=CC(=O)NCNC(=O)C=C,outcome,[1],inactive
same,outcome,[3],inactive
same,outcome,[2],inactive
c1cc2ccc3cccc4ccc(c1)c2c34,outcome,[1],inactive
same,outcome,[3],inactive
same,AC50,[2],21.4 µM (active)
O=S(=O)(O)C(F)(F)C(F)(F)C(F)(F)C(F)(F)C(F)(F)C(F)(F)F,AC50,[1],36.6 µM (active)
same,outcome,[3],inactive
same,outcome,[2],inactive
OCC(O)CO,outcome,[3],inactive
same,outcome,[2],inactive
Nn1cnnc1,outcome,[1],inactive
same,outcome,[2],inactive
C=CC(N)=O,outcome,[1],inactive
same,outcome,[3],inactive
same,outcome,[2],inactive
Cc1cc(-c2ccc(N)c(C)c2)ccc1N,outcome,[1],inactive
same,outcome,[3],inactive
same,AC50,[2],7.2 µM (active) and 2.03 µM (active)
CCSC(=O)N(CC)C1CCCCC1,outcome,[1],inactive
same,outcome,[2],inactive
O=S(=O)(O)C(F)(F)C(F)(F)C(F)(F)C(F)(F)F,outcome,[1],inactive
same,outcome,[3],inactive
same,outcome,[2],inactive
ClC1=C(Cl)[C@]2(Cl)[C@@H]3[C@H]4C[C@H]([C@@H]5O[C@H]45)[C@@H]3[C@@]1(Cl)C2(Cl)Cl,AC50,[3],24.1 µM (active)
same,AC50,[2],22.5 µM (active)
CCNc1nc(NC(C)C)nc(SC)n1,AC50,[1],76.9 µM (active)
same,outcome,[3],inactive
same,outcome,[2],inactive
